Shown are actives, neighbours in structure and some others; about 9% of the full set was active somewhere.
IMPase inh: cell-permeable inhibitors of inositol monophosphatase (IMPase). CHO-M1 cells, IP1 accumulation, HTRF TR-FRET ratio. inhibition (IP1 accumulation), % at 46.1 µM. P97697. 120,000 tested, under 10 active. AID 901; active = well fitted curve in the direction sought with a large enough effect in the signal ratio, not every such curve was filed as active; inconclusive = small, poorly fitted or top-dose-only effect, or a change in a side signal; inactive = no such curve, though single readings can be large or run the other way; the % refers to the signal ratio;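 also: cells stimulated with carbachol in lithium chloride buffer; plate controls were DMSO basal wells for no effect and reference inhibitor wells for full effect; higher means more IMPase inhibition seen as more IP1 and lower FRET ratio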
Target sequence (P97697 whole entry, looked up): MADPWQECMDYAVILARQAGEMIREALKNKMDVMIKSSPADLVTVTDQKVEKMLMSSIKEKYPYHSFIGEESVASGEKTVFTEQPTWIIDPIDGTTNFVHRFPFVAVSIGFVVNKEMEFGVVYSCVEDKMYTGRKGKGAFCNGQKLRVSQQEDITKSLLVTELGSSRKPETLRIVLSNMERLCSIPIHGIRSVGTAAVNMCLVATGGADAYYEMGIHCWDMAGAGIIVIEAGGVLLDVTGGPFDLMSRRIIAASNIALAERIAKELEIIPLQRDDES
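Seeded CHO-M1 cells were dosed with compound at up to 46 uM, stimulated with carbachol for 30 min, then lysed in IP-One detection reagents. Higher IP1 lowers the TR-FRET signal.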
ALDH1A1 block: inhibitors of human aldehyde dehydrogenase 1A1. P00352. Purified ALDH1A1, NADH fluorescence, propionaldehyde substrate. Potency, µM (highest dose often 75.3 µM), for inactives: top-dose activity, negative = inhibition, hits mostly inhibitors. actives 7.3% (n = 220,000). AID 1030;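 also: potency is read from the fitted curve at half-maximal effect; plate controls were no enzyme wells and a reference inhibitor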
HPGD block: HPGD (human) dehydrogenase inhibition; P15428; purified HPGD, NADH fluorescence kinetic, PGE2 substrate; Potency, µM, for the others: top-dose activity change, negative = inhibition, most hits filed as inhibitors; actives 4.3% (n = 150,000); AID 894; also: potency is read from the fitted curve at half-maximal effect
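NADH formation kinetics: reaction with 30 uM PGE2 and 1 mM NAD+ (final), 20 nM enzyme, Tris-HCl pH 8 with Tween 20, after 15 min compound preincubation at room temperature. Fluorescence change, last versus first of five reads.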
The depositor's hits bear a star; ? = inconclusive; · = not tested or not shown; ! = not confirmed by another sample; [ ] = another dose, or the depositor's remark. Unless noted, calls follow the shape of the dose curve; as a rule, active = well fitted inhibition curve with a large enough effect (not every such curve was filed as active); inconclusive = small, poorly fitted or top-dose-only effect, or another doubt; inactive = no such curve, though single readings can be large or run the other way. Unless noted, % is scaled to controls: 0 for no effect and ±100 for the full control effect.

SMILES	IMPase inh	ALDH1A1 block	HPGD block
Brc1c(CSc2nnc(-c3ccco3)o2)nc2ccccn12	7.8	?	7.94µM*
O=C(NCCC1=CCCCC1)c1ccc(F)cc1	·	-2.5%	-21.9%
COc1ccc(NC(=O)C2CC2)cc1-n1cnnn1	0.4	-5.7%	14.1µM*
CCONC(=O)Nc1ccccc1	5.1	-7.7%	-29.2%
O=C(NNC(=S)Nc1ccccc1)c1cccc(Br)c1	3.8	20µM*	-6.7%
C/C(=N\NS(=O)(=O)c1ccc(C)c([N+](=O)[O-])c1)c1cc2ccccc2o1	2.6	?	-11.7%
Cc1ccc(C)n1-c1cccc(NC(=O)c2ccccc2)c1	·	12.3%	-10.3%
CCC(=O)c1c(NC(C)C)cc(C)oc1=O	·	-7.4%	·
O=C(O)c1cccc(NC(=O)C2CC(=O)N(Cc3ccccc3)C2)c1 (stereo unspecified)	3.9	7.3%	-6.2%
COC(=O)c1ccc(NC(=O)CN2CCN(S(=O)(=O)c3cc(Cl)ccc3OC)CC2)cc1	2.1	2µM*	-31.0%
Cc1cccc(C(=O)NC2CC3CCCC(C2)N3C(=O)NC2CCCCC2)c1 (stereo unspecified)	6.8	5.7%	-1.4%
Cc1ccc2cc(CN(Cc3nnnn3C3CCCC3)C3CCCCC3)c(=O)[nH]c2c1C	-6.6	7.94µM*	-7.5%
CCN(CC)S(=O)(=O)c1cccc(-c2n[nH]c(=S)n2C)c1	·	0.7%	·
CCCS(=O)(=O)c1c(S(=O)(=O)CCC)c2cc(C(C)(C)C)ccn2c1C(=O)c1ccccc1	4.3	·	·
Cc1sc2nc(CN3CCOCC3)nc(NS(=O)(=O)c3ccc4c(c3)OCCO4)c2c1C	-0.3	1.26µM*	-1.4%
CC(C)C(NC(=O)c1ccccc1F)C(=O)NCCc1ccccn1 (stereo unspecified)	·	3.2%	·
CCN(CC)CCCNC(=O)CSc1c2c(nc3cc(Cl)ccc13)CCCC2	·	-6.3%	·
O=C1c2cccc3cccc(c23)C(=O)N1Cc1ccccc1	·	3.6%	·
COc1ccc(S(=O)(=O)CCC(=O)Nc2cccc(OC)c2)cc1	·	-3.8%	·
CCN1C(=O)N/C(=C/c2ccc(Sc3ccc(C)cc3)o2)C1=O	-13.1	?	?
Cc1ccc(CO)cc1	·	-0.7%	-16.0%
COc1cccc(OC)c1C(=O)NNC(=O)c1cccc(COc2ccc3c(c2)CCC3)c1	-4.0	20µM*	-6.1%
CCCCSC1=C(C#N)C(c2ccccc2C)CC(=O)N1 (stereo unspecified)	5.0	-11.9%	?
O=C(COc1ccc(Br)cc1Br)NC(=S)Nc1cccc(CO)c1	·	?	-18.0%
O=C(NCc1cccs1)c1ccc(Cl)c(S(=O)(=O)N2CCCC2)c1	·	5.8%	·
SMILES	IMPase inh	ALDH1A1 block	HPGD block
COC(=O)N1CCC2(CC1)CN(C(=O)Nc1ccc(OC)cc1)C2	·	3.4%	-2.3%
Cc1ccc(C(=O)Nc2ccccc2C(=O)N2CCCC2)cc1[N+](=O)[O-]	·	3.9%	-11.1%
CC(=O)c1ccc(N2CCN(C(=O)Nc3cccc(F)c3)CC2)cc1	·	4.4%	·
Cn1c(COc2ccc(Br)cc2)nnc1SC1CCc2ccccc2C1=O (stereo unspecified)	2.7	22.4µM*	-12.3%
Cc1[nH]nc2c1C(c1ccccc1F)CC(=O)N2 (stereo unspecified)	1.9	22.4µM*	-18.1%
Cc1ccc(OCC(=O)NNC(=O)CSc2nnc(-c3ccc(C)cc3)n2C)cc1	·	2.7%	-2.0%
CCc1nn(CC(=O)Nc2cc(C)ccc2C)c(=N)s1	·	-3.2%	·
O=C(COC(=O)c1ccccc1)NCCC1=CCCCC1	·	-5.0%	·
CCCn1c(N2CCN(CC(=O)c3c(C)n(C)c4ccccc34)CC2)nc2c1c(=O)[nH]c(=O)n2C	7.6	?	-3.3%
COc1ccc(-c2ccc(-c3cc(=O)oc4cc(C)cc(C)c34)cc2)cc1	·	?	-21.4%
CCN1C(c2ccc(F)cc2)=CS/C1=C(\C#N)c1nnc2n1-c1ccccc1SC2	13.5	12.6µM*	?
COc1ccc(Nc2nc(-c3sc(N)nc3C)cs2)cc1	-7.0	7.08µM*	-23.0%
O=C(c1ccc(F)cc1)N1CCN(c2ccc([N+](=O)[O-])c(N3CCCCC3)c2)CC1	4.6	4.8%	·
COc1ccc(NC2=C(c3ccc(C(F)(F)F)cc3)C(=O)c3ccccc32)cc1	-8.9	·	·
CCOC(=O)/C(CCC[N+](C)(CC)CC)=N\O	·	2.9%	-2.5%
COC(=O)c1[nH]cnc1C(=O)c1ccccc1	-8.9	7.7%	-9.8%
O=C(CSc1cccc[n+]1[O-])c1cc2ccccc2o1	-2.9	?	28.2µM*
c1ccc(CCNc2nc(-c3cccnc3)cs2)cc1	8.8	?	-15.3%

Source: PubChem
